High-throughput results (PubChem)
ATXN2 expr inh: Primary qHTS for Inhibitors of ATXN expression. HEK-293 ATXN2-luciferase reporter, luminescence, 24 h. Potency, µM (titrated, usually from 57 µM), for inactives: at the highest dose activity change, negative = inhibition, usual class: inhibitors. 360,000 tested, 0.72% active; also: % is scaled to controls: 0 for no effect and ±100 for the full control effect; nearly all actives have a fitted effect of over 55% in size
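qHTS (up to 57 uM final) was run with 24 h compound exposure of reporter cells at 37 °C. Each well was multiplexed: SteadyGlo luminescence measured ATXN2-luciferase expression after a fluorogenic Gly-Phe-AFC viability readout (25 uM final).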
DT40 TDP1 CPT: qHTS for Inhibitors of human tyrosyl-DNA phosphodiesterase 1 (TDP1): qHTS in cells in presence of CPT; chicken DT40 Tdp1-/-;hTDP1 cells + 20 nM CPT, ATP luminescence, 48 h; Potency, µM (highest dose often 46.2 µM), for inactives: at the top dose activity change, negative = growth inhibition, usual class: inhibitors; 420,000 tested, 12% active; AID 686979, 2013; also: % is scaled to controls: 0 for no effect and ±100 for the full control effect; nearly all actives have a fitted effect of over 55% in size
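Chicken DT40 Tdp1-/- cells complemented with human TDP1, 400 cells/well, exposed to compounds plus 20 nM camptothecin for at least 48 h at 37 C; viability read as ATP content by CellTiter-Glo luminescence.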
TDP1 cell noCPT: qHTS for Inhibitors of human tyrosyl-DNA phosphodiesterase 1 (TDP1): qHTS in cells in absence of CPT | DT40 Tdp1-/- hTDP1 cells, no CPT, ATP luminescence, 48 h | Potency, µM (highest dose often 46.2 µM), without a hit: at the highest dose activity change, negative = growth inhibition, actives largely listed as inhibitors | 420,000 tested, 15% active | AID 686978, 2013; also: % is scaled to controls: 0 for no effect and ±100 for the full control effect; nearly all actives have a fitted effect of over 55% in size
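Luminescent ATP content (CellTiter-Glo) served as the growth readout. Knockout chicken DT40 cells expressing human TDP1 were exposed to compounds without camptothecin for a minimum 48 hr at 37 °C.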
HepG2 viability: qHTS for Inhibitors of TGF-b: Cytotox Counterscreen; HepG2 CAGA-GFP viability, ATP luminescence, 18 h; Potency, µM (titrated, usually from 46.1 µM), for inactives: top-dose activity change, negative = cytotoxicity, actives largely listed as cytotoxic; 410,000 tested, 0.76% active
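CellTiter-Glo luminescence gave cytotoxicity after 18 hours at 37 degrees C. The cells were HepG2 CAGA-GFP in 1% FBS DMEM, stimulated with 500 pg/mL TGF-beta after compound addition. %Activity was normalised to no-cell wells (complete cell-killing) and DMSO (no toxicity), and curves were fitted and classified.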
TGFb SMAD3 inh: qHTS for Inhibitors of TGF-b | HepG2 CAGA-GFP TGF-b/SMAD3 reporter, GFP fluorescence, 18 h; TGF-beta stimulated, 500 pg/mL final | 410,000 tested, 1.2% active | Potency, µM (highest dose often 46.1 µM), for inactives: at the highest dose activity, negative = inhibition, hits mostly inhibitors; also: % is scaled to controls: 0 for no effect and ±100 for the full control effect; nearly all actives have a fitted effect of over 65% in size
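GFP signal (ex488/em500-530) from TGF-beta-stimulated HEPG2 CAGA-GFP cells, 500 pg/mL final, 18 h at 37 degrees C in DMEM plus 1% FBS, normalized to unstimulated and DMSO-stimulated controls.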
S2 tox: Viability Counterscreen for Primary qHTS for Inhibitors of ATXN expression; 400,000 tested, 0.49% active; Potency, µM (doses to about 56.7 µM), hits mostly cytotoxic; S2 cells (HEK-293 line with an ATXN2-luciferase reporter) viability, CellTiter-Fluor protease fluorescence, 24 h; AID 651635, 2014; also: nearly all actives have a fitted effect of over 40% in size
* marks the source's active call; other numbers are inactive results; i = inactive; ? = inconclusive; nt = no result given; [ ] = remark or other dose. Compounds with a hit are over-represented: about 17% of the library has one in this group of screens. Calls follow the shape of the dose curve; as a rule, active = well fitted curve in the direction sought with a large enough effect; inconclusive = small, poorly fitted or top-dose-only effect, or another doubt; inactive = no such curve, though single readings can be large; an effect the other way counts as inactive or inconclusive. Potency is read from the fitted curve at half-maximal effect.

SMILES | ATXN2 expr inh | DT40 TDP1 CPT | TDP1 cell noCPT | HepG2 viability | TGFb SMAD3 inh | S2 tox
Cc1noc(C)c1NC(=O)Nc1ccc2c(c1)C(=O)N([C@H](C)CO)C[C@H](C)[C@H](CN(C)C)O2 | 7.4% | 4.8% | -9.7% | 1.3% | -1.5% | i
COc1c(-c2coc3cc4c(cc3c2=O)CC(O)C(C)(C)O4)ccc2c1C=CC(C)(C)O2 (stereo not given) | nt | 0.0461µM* | 0.0206µM* | nt | nt | nt
Cc1c(C(=O)Nc2ccccc2)cn2c(nc3ccccc32)c1C#N | -9.9% | ? | ? | 7.3% | 1.2% | i
CCC(CC)c1nnc(NC(=O)c2ccc3ccccc3n2)s1 | 9.8% | ? | 11.2µM* | -24.4% | 11.5% | i
Cc1ccc(-c2nnc(Nc3ccc(O)cc3)c3ccccc23)cc1S(=O)(=O)NC(C)(C)CO | ? | 16.4µM* | 8.2µM* | -39.8% | ? | ?
Cc1cc(N2CCN(c3ccccc3)CC2)nc(-c2ccccc2)n1 | -17.1% | 23.1µM* | 10.3µM* | -20.4% | -4.0% | i
COc1ccccc1COn1c(=O)c(-c2ccco2)[n+]([O-])c2ccccc21 | nt | 14.6µM* | 18.4µM* | -0.6% | -9.6% | i
O=C(Nc1ccc(C2=CN(Cc3ccccc3)CCC2=O)cc1)OCc1ccccc1 | 9.4% | -3.4% | -10.3% | 10.5% | ? | i
COc1ccc(-c2cc(C(=O)Nc3cccnc3)no2)cc1OC | 54.6% | 0.2% | -13.8% | -5.0% | -12.2% | ?
CCCC(=O)Nc1ccc(NC(=O)CCc2ccccc2)cn1 | -3.7% | 16.4µM* | 16.4µM* | -33.1% | -4.2% | i
CC(C)Oc1ccc(C(=O)N(Cc2ccc(N(C)C)cc2)C2CCS(=O)(=O)C2)cc1 (stereo not given) | 1.0% | -3.7% | -26.0% | 13.0% | -5.0% | i
Cc1ccc(/C=C/C(=O)N2CC(=O)Nc3ccccc32)o1 | 1.1% | 3.5% | -15.9% | -14.4% | 8.4% | i
Cc1onc(-c2ccccc2)c1C(=O)c1c[nH]c(C(=O)NCCCN2CCOCC2)c1 | nt | 11.6% | -29.3% | -2.1% | 1.3% | i
COc1ccc(C2c3[nH]c4ccccc4c3C[C@H]3C(=O)N(c4ccccc4C(=O)NCCN4CCOCC4)C(=O)N23)cc1 (stereo not given in full) | 8.3% | 23.1µM* | ? | 7.5% | -6.0% | i
CC(=O)N1c2ccc(S(=O)(=O)NCCC(=O)N3CCCC(C)C3)cc2CC1C (stereo not given) | 6.8% | 18.4µM* | ? | -0.5% | 3.6% | i
CC1CCCN(CCCNC(=O)CN2C(=O)COc3ccccc32)C1 (stereo not given) | 9.4% | -5.3% | 33.3% | -2.2% | 7.9% | i
Cc1cc(SC#N)cc(C)c1NC(=O)CCl | -9.0% | 3.26µM* | 2.59µM* | 11.2µM* | ? | ?
COc1ccc(NC(=O)c2c(C)oc3ccc(O)c(CN4CCN(Cc5ccccc5)CC4)c23)cc1Cl | nt | 18.4µM* | 14.6µM* | -32.5% | 0.0% | nt
Cc1ccc(Cn2c(C)c(C(=O)NCc3ccc4c(c3)OCO4)sc2=O)cc1 | -8.2% | ? | -29.1% | -6.2% | -8.9% | i
CCOC(=O)c1ccc(N2CCN(c3cc(C)ccc3C)CC2)c(NC(=O)Nc2ccc(Cl)cc2)c1 | nt | 4.61µM* | 4.61µM* | -4.4% | -4.9% | nt
CC(=O)Nc1ccc(OCc2ccc3c(c2)OCO3)cc1 | 43.2% | -2.8% | ? | -5.3% | 2.6% | i
CCOC(=O)[C@]12CCCC=C1N(Cc1ccco1)C(=O)[C@H](CC(=O)NCCc1ccccc1OC)C2 | 1.3% | ? | ? | nt | nt | ?
Cn1cc(CNCc2cn[nH]c2-c2ccc(F)cc2)c(-c2ccc3c(c2)OCCO3)n1 | -12.9% | -10.6% | 4.0% | -2.8% | 3.2% | i
CCCSc1oc(-c2cccs2)nc1S(=O)(=O)c1ccc(Cl)cc1 | 10.6% | ? | ? | -1.7% | -20.4% | i
Cc1ccc(S(=O)(=O)c2cccc(S(=O)(=O)N3CCOCC3)c2)cc1S(=O)(=O)N1CCOCC1 | -9.5% | -8.7% | ? | 1.7% | -22.3% | i
SMILES | ATXN2 expr inh | DT40 TDP1 CPT | TDP1 cell noCPT | HepG2 viability | TGFb SMAD3 inh | S2 tox
O=C(OC1CC2CC1[C@H]1CCCCN1C2=O)N1CCN(S(=O)(=O)c2ccccc2)CC1 (stereo not given in full) | 7.7% | -23.6% | ? | nt | nt | i
Cn1c2ccccc2c2c(C(=O)N3CCN(c4cccc(C(F)(F)F)c4)CC3)cn(C3CCCCC3)c(=O)c21 | nt | ? | 16.4µM* | -18.8% | ? | nt
CN(C)C1(CNC(=O)C2CCN(S(=O)(=O)c3c(Cl)cccc3Cl)CC2)CCCCC1 | -2.3% | 1.0% | -24.3% | -12.6% | -18.4% | i
CCOC(=O)c1cc(-c2ccccc2)n(CC(=O)Nc2cc(OC)cc(OC)c2)c1C | -7.0% | 20.6µM* | 16.4µM* | -15.2% | ? | i
CCC(C)(C)C1CCC(=NNC(=S)Nc2ccccc2)CC1 (stereo not given) | -12.6% | ? | 14.6µM* | -35.1% | -28.7% | i
CCc1nn2c(=O)c(S(=O)(=O)Nc3ccccc3)c(C)nc2s1 | -13.7% | -10.1% | -21.4% | -4.6% | 20.0% | i
CC(=O)Nc1ccc(-c2nc3cc(Cl)ccc3o2)cc1 | 63.0% | -18.8% | -19.0% | -37.6% | 11.2µM* | i
Cc1ccc(-n2ncc(C(=O)N3CCCCC3)c2C2CCN(C(=O)OC(C)(C)C)CC2)cc1C | nt | ? | ? | -0.5% | -25.3% | nt
Cc1ccc(S(=O)(=O)N2CCCCC2CCNC(=O)C(=O)NCc2ccncc2)cc1 (stereo not given) | -10.6% | ? | ? | -7.9% | -16.5% | i
C=C(C)Cn1c2ccc(NC(=O)CCc3cccc(Cl)c3)cc2c(=O)n1C | -14.6% | 18.4µM* | 14.6µM* | -17.7% | -14.7% | ?
COc1ccc(CCNC(=O)Cn2c(=O)n(-c3cc(F)ccc3F)c(=O)c3sccc32)cc1OC | nt | ? | 14.6µM* | -4.8% | -0.5% | ?
CC(C)NC(=O)CN(Cc1ccc(F)cc1)C(=O)CCC(=O)Nc1ccccn1 | -16.3% | 2.5% | -1.8% | -2.8% | 18.5% | i
CCOCCC(=O)Nc1ccc2c(c1)c(=O)n(C)n2CC=C(C)C | -3.7% | 5.17µM* | 2.91µM* | -50.9% | -17.6% | i
